Experimental data as given in PubChem BioAssay (NCI).
This is part of a sample that, as a whole, favours compounds with a hit. Of some 83,000 tested, about 20% had one in any assay.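 Percent growth is the endpoint: 0 to 100 indicates growth inhibition (40 means 60% inhibition), 0 means no net growth, and negative values indicate cell death.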 Unmarked numbers belong to inactive results. Calls of active or inactive are those of the source. The calls were made as follows: active = growth percent below 10; inactive = the rest.

Columns and labels:
Test in all cases: NCI-60 one-dose screen, 48 h (100 = growth as untreated, 0 = no growth, -100 = all killed)
Conditions in all cases: 10 µM unless noted
NCI-H23 lung = tested on: NCI-H23 lung
NCI-H226 lung = tested on: NCI-H226 lung
NCI-H322M lung = tested on: NCI-H322M lung
HOP-62 NSCLC = tested on: HOP-62 NSCLC
NCI-H460 lung = tested on: NCI-H460 lung
HOP-92 NSCLC = tested on: HOP-92 NSCLC
NCI-H522 lung = tested on: NCI-H522 lung
A549/ATCC NSCLC = tested on: A549/ATCC NSCLC
786-0 renal = tested on: 786-0 renal
COLO 205 colon = tested on: COLO 205 colon
DU-145 prostate = tested on: DU-145 prostate
K-562 leukemia = tested on: K-562 leukemia
MALME-3M melanoma = tested on: MALME-3M melanoma
MDA-MB-231 breast = tested on: MDA-MB-231 breast
RXF 393 renal = tested on: RXF 393 renal
SF-268 CNS = tested on: SF-268 CNS
SF-295 CNS = tested on: SF-295 CNS
SF-539 CNS = tested on: SF-539 CNS
UACC-257 melanoma = tested on: UACC-257 melanoma
M14 melanoma = tested on: M14 melanoma

SMILES | growth (NCI-H23 lung) | growth (NCI-H226 lung) | growth (NCI-H322M lung) | growth (HOP-62 NSCLC) | growth (NCI-H460 lung) | growth (HOP-92 NSCLC) | growth (NCI-H522 lung) | growth (A549/ATCC NSCLC) | growth (786-0 renal) | growth (COLO 205 colon) | growth (DU-145 prostate) | growth (K-562 leukemia) | growth (MALME-3M melanoma) | growth (MDA-MB-231 breast) | growth (RXF 393 renal) | growth (SF-268 CNS) | growth (SF-295 CNS) | growth (SF-539 CNS) | growth (UACC-257 melanoma) | growth (M14 melanoma)
C[C@@]1(CO)[C@H](O)CC[C@@]2(C)[C@H]1CC[C@H]1C[C@@H]3C[C@@]12CC[C@@]3(O)COC(=O)CN | 21.5% | 62% | 78.1% | 37.6% | 12% | 45.4% | 49% | 3.43% (active) | 14.9% | 47% | 9.57% (active) | 34.2% | 77.4% | 92% | 5.23% (active) | 50.5% | 8.57% (active) | -13.9% (active) | 21% | 42.4%
Cc1cc(C(=C2C=CC(=Nc3ccccc3)C=C2)c2ccc(Nc3ccccc3)cc2)ccc1N | -32.2% (active) | -84.4% (active) | -34.4% (active) | -85.2% (active) | -83.9% (active) | -92.9% (active) | -81.3% (active) | -91.9% (active) | -84.1% (active) | -65.1% (active) | -97.2% (active) | 14.1% | -63.6% (active) | -56% (active) | -93.7% (active) | -68.7% (active) | -71.9% (active) | -60.8% (active) | -91.6% (active) | –
S=C(S)OCN1CCOCC1 | 93.8% | 97% | 98% | 108% | 90.3% | 86.4% | 1.59% (active) | 91.6% | 108% | 20.7% | 86% | 77.3% | 87.5% | 116% | 107% | 97.9% | 95.6% | 101% | 42.6% | 77.4%
N#CC(I)CS(=O)(=O)c1ccccc1 (stereo not given) | 101% | 105% | 124% | 98.6% | 114% | 94.5% | -80.6% (active) | 93.3% | 107% | -27.5% (active) | 100% | 80.6% | -22.4% (active) | 98.3% | 81.8% | 86.8% | 115% | 95.6% | 73.1% | –
COc1cc(/C=C/C(=O)CC(=O)/C=C/c2ccc(O)c(OC)c2)ccc1O | 21.1% | 88.1% | 78.3% | 40.9% | 47.4% | 71.9% | -22.5% (active) | 63.8% | 16.7% | 86.3% | 40.6% | 12.5% | 60.3% | 82.3% | 20.3% | 44.9% | 102% | 14.8% | 53.6% | 7.15% (active)
CCOC(=O)C1(C)CCCC1N (stereo not given) | 102% | 99.1% | 101% | 109% | 109% | -14.2% (active) | 102% | 110% | 103% | 131% | 108% | 101% | 101% | 97% | 104% | 92.4% | 105% | 103% | 113% | 106%
COc1ccc2nc3cc([N+](=O)[O-])ccc3c(NNc3ccccc3)c2c1 | 66.6% | 63.8% | 86.9% | 37% | 82.4% | 14.8% | 85% | 95.2% | -18.8% (active) | 99.8% | 89.6% | 90.5% | 90.9% | 66.5% | 46.9% | 56.8% | 56% | 22.6% | 101% | –
CN(C)CCSC1=Nc2ccc(Cl)cc2C(c2ccccc2Cl)N(C)C1 (stereo not given) | 90% | 52.4% | 58.7% | 55.9% | 78.7% | 51.4% | 71.8% | 78% | 65.2% | 70.4% | 94.2% | 47.9% | 58.8% | 51.1% | 104% | 86.3% | 59.7% | 58% | 72.3% | 60.3%
O=[N+]([O-])c1ccc(C(Br)c2ccc([N+](=O)[O-])cc2)cc1 | 79.5% | 99.6% | 114% | 105% | 102% | 86.1% | -40.3% (active) | 100% | 108% | 88.3% | 111% | 25.4% | 101% | 93.8% | 117% | 84.8% | 80.6% | 110% | 98.1% | 22.6%
O=[N+]([O-])c1ccc([I+]c2ccccc2)cc1 | -55.1% (active) | -30.2% (active) | 67.4% | -67.6% (active) | 4.38% (active) | 60.5% | -87.8% (active) | -71.6% (active) | -15.4% (active) | -84.3% (active) | -10.5% (active) | 9.29% (active) | -0.265% (active) | 35.4% | 57.8% | -69.7% (active) | 77.9% | 1.87% (active) | 29.7% | -36.6% (active)
COC1CC(C)C(OC)c2cc(O)cc(c2O)NC(=O)/C(C)=C/C=C\C(C)C(OC(N)=O)/C(C)=C\C(C)C1OC (stereo not given) | 39.4% | 47.8% | 54.1% | 37.9% | 9.42% (active) | 11.4% | -67.4% (active) | 13.3% | 31.3% | -0.179% (active) | -29.7% (active) | -58.6% (active) | 32.1% | 32.4% | -20.5% (active) | 63.1% | -15.9% (active) | 6.34% (active) | 14.4% | –
CCCCCCCCCCCC[n+]1ccc(CCCCCCCCC)cc1 | -80.8% (active) | -65.2% (active) | 56.1% | -84.8% (active) | -63.6% (active) | -55.5% (active) | -33.1% (active) | -44.8% (active) | -85.1% (active) | -76.5% (active) | -83.6% (active) | -37.4% (active) | -76.4% (active) | -81.1% (active) | -78.9% (active) | -79.2% (active) | -51.3% (active) | -80.7% (active) | -18.4% (active) | -82.6% (active)
CCCCC(C=O)(C=C=C(C)C)CC (stereo not given) | 112% | 103% | 101% | 120% | 105% | 86.4% | 95.5% | 94.3% | 99.1% | 110% | 113% | 111% | 97.7% | 114% | 106% | 102% | 95% | 98% | 98.1% | 102%
c1ccc(-c2cc3cc4ccccc4cn3c2)cc1 | 89.3% | 73.1% | 99.6% | 78.7% | 88.3% | 76.5% | 79.4% | 89.9% | 102% | 95.1% | 101% | 64.3% | 91.3% | 81.6% | 104% | 95.7% | 84.8% | 104% | 91.6% | 94.7%
CCCCCCCCCCCCCCCCCC1=NCCCN1CCO | 106% | 103% | 101% | 90.7% | 105% | 95.5% | 103% | 94.7% | 104% | 108% | 108% | 100% | 97.4% | 87.8% | 124% | 98.9% | 96% | 103% | 96.1% | –
O=C(Cc1ccccc1)C(F)(F)F | 103% | 105% | 94.2% | 102% | 103% | 104% | 107% | 105% | 94% | 104% | 103% | 94.5% | 99.4% | 96.5% | 104% | 98.9% | 101% | 97% | 18.1% | 99.6%
